High-throughput results: PubChem, National Center for Advancing Translational Sciences (NCATS)
Pf growth 96h: P. falciparum growth inhibition at 96 hour, primary screen for plastid delayed-death inhibitors; P. falciparum luciferase reporter growth, 96 h; hit rate 6.9% among 320,000; Potency, µM (doses to about 28.7 µM), for the others: at the highest dose activity change, negative = inhibition, most hits filed as inhibitors; note: potency is the fitted concentration of half-maximal effect; % is set by controls: 0 for no effect and ±100 for the full control effect
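Two parasite generations (96 h, 37 C, 5% CO2) of compound exposure in infected erythrocytes (0.05% parasitemia, 2% hematocrit). Luciferase-reporter P. falciparum; decreased luminescence indicates inhibited growth, aimed at apicoplast-acting delayed death.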
Shiga inhibitor: blocks Shiga toxin action in Vero cells | Vero cells, Shiga toxin protein synthesis inhibition reporter | inhibition, % at 38.7 µM | hit rate 9.2% among 290,000 | AID 2315; in the data active = inhibition mostly above about 28%, no sharp cut-off; inactive = mostly below about 43%; note: 0% is about no effect
Pf growth 48h: inhibits P. falciparum growth in the first generation, 48 h; P. falciparum luciferase growth in erythrocytes, 48 h; Potency, µM (doses to about 28.7 µM), for the others: top-dose activity change, negative = inhibition, most hits filed as inhibitors; hit rate 5.9% among 310,000; AID 504832; note: potency is the fitted concentration of half-maximal effect; % is set by controls: 0 for no effect and ±100 for the full control effect
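Luciferase-expressing P. falciparum in infected erythrocytes (2% hematocrit, 0.1% parasitemia final) in RPMI 1640/0.5% Albumax were exposed to compound for 48 hours at 37 C, 5% CO2; growth read as luminescence.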
CHX counter: counter-screen for Shiga toxin inhibitors: cycloheximide protein synthesis inhibition; cell reporter, cycloheximide protein synthesis inhibition counterscreen; max response, %; hit rate 12% among 300,000; in the data active = max response mostly above about 13%, no sharp cut-off; inactive = mostly below about 14%; note: read at 38.3 µM for the half of the compounds with a filed dose; 0% is about no effect
Numbers without * were called inactive; [ ] = remark or other dose. A selection: hits, their analogues and other compounds. The true share with any hit is near 21%. Unless noted, calls come from the whole dose curve; as a rule, active = well fitted inhibition curve with a large enough effect; inconclusive = small, poorly fitted or top-dose-only effect, or another doubt; inactive = no such curve, though single readings can be large or run the other way.

Results for COc1ccccc1N1CCN(C(=O)CN(C)S(=O)(=O)c2cc(C)ccc2OC)CC1 ?
Pf growth 96h: -12.2%; Shiga inhibitor: -9.2; Pf growth 48h: -28.7%; CHX counter: 0.3

Results for COC(=O)c1cccc(NS(=O)(=O)c2ccc(OC)c(C(=O)N3CCOCC3)c2)c1C ?
Pf growth 96h: -0.3%; Shiga inhibitor: -2.9; Pf growth 48h: 9.2%; CHX counter: -3.4

What do the screens show for `COc1ccc(C2c3ccc4ccccc4c3Oc3ncn(CCN4CCOCC4)c(=N)c32)cc1OC` (stereo not given)?
Pf growth 96h: 13.1µM*; Shiga inhibitor: -16.0; Pf growth 48h: 9.28µM*; CHX counter: -2.9

What do the screens show for `CSCC[C@H](NC(=O)C1=NN(c2c(F)c(F)cc(F)c2F)C(=O)CC1)c1nc2ccccc2[nH]1`?
Pf growth 96h: inconclusive; Shiga inhibitor: -10.5; Pf growth 48h: inconclusive; CHX counter: -3.3

How did Cc1ccc(S(=O)(=O)NCCOc2cc(C)ccc2C)cc1 do in these assays?
Pf growth 96h: inconclusive; Shiga inhibitor: -5.2; Pf growth 48h: 4.8%; CHX counter: 1.6

How did CC(Cc1cccs1)NC(=S)Nc1ccc(Cl)cc1 (stereo not given) do in these assays?
Pf growth 96h: inconclusive; Shiga inhibitor: 45.2*; Pf growth 48h: -5.7%; CHX counter: 20.6*

How did Cc1ccc(/C=N/NC(=O)c2ccc(OC3CCCC3)cc2)o1 do in these assays?
Pf growth 96h: inconclusive; Shiga inhibitor: 1.1; Pf growth 48h: 0.0%; CHX counter: 12.9

What do the screens show for `CSc1nc2sc3c(c2c(=O)n1C)CCC(C)C3` (stereo not given)?
Pf growth 96h: -15.2%; Shiga inhibitor: 11.2; Pf growth 48h: 30.3%; CHX counter: 22.0*

How did CCCCOc1ccc(S(=O)(=O)N2CCN(c3ccc(N4CCN(CC)CC4)nn3)CC2)cc1 do in these assays?
Pf growth 96h: inconclusive; Pf growth 48h: 11.7µM*

What do the screens show for `O=C(Nc1ccccc1)N1CCN(c2ccc(F)cc2)CC1`?
Pf growth 96h: inconclusive; Shiga inhibitor: 21.1; Pf growth 48h: 13.1µM*; CHX counter: 24.4

Results for CC(Sc1nc(N)cc(=O)[nH]1)C(=O)Nc1nc2c(s1)CCCC2 (stereo not given) ?
Pf growth 96h: inconclusive; Shiga inhibitor: 1.2; Pf growth 48h: 32.5%; CHX counter: -3.6

How did O=C(Nc1ccccc1C(=O)N1CCOCC1)c1ccco1 do in these assays?
Pf growth 96h: inconclusive; Shiga inhibitor: -8.1; Pf growth 48h: -0.3%; CHX counter: 0.9

What do the screens show for `COc1ccccc1Nc1nc(NCCO)c2ccccc2n1`?
Pf growth 96h: inconclusive; Shiga inhibitor: 4.1; Pf growth 48h: inconclusive; CHX counter: 9.0

How did Cc1cc(C)cc(N(CC(=O)N2CCN(c3ccccc3)CC2)S(=O)(=O)c2c(C)noc2C)c1 do in these assays?
Pf growth 96h: 26.3%; Shiga inhibitor: 6.7; CHX counter: -3.2

How did Cc1cccnc1CCNCc1c(C(=O)N2C[C@@H](C)O[C@@H](C)C2)nc2ccc(Cl)cn12 do in these assays?
Pf growth 96h: -4.8%; Shiga inhibitor: -8.2; Pf growth 48h: 10.4µM*; CHX counter: 5.7

How did Cc1cnc(NC(=O)CSc2ccccc2)s1 do in these assays?
Shiga inhibitor: 40.6; Pf growth 48h: 84.4%; CHX counter: 30.0*

What do the screens show for `Cc1cccc(OC2CCN(Cc3c(C(=O)N4CCCC4)nc4ccccn34)CC2)c1`?
Pf growth 96h: inconclusive; Shiga inhibitor: -3.3; Pf growth 48h: -14.3%; CHX counter: -6.1

Results for CSc1nnc(CCNS(=O)(=O)c2ccc(Br)cc2)n1C ?
Pf growth 96h: 26.3%; Shiga inhibitor: -7.6; Pf growth 48h: 6.0%; CHX counter: -4.7

What do the screens show for `CC(C)N1CCN(Cc2ccc(OC3CCCC3)cc2)CC1CCO` (stereo not given)?
Pf growth 96h: 11.7µM*; Shiga inhibitor: -7.8; Pf growth 48h: -13.0%; CHX counter: -4.5

How did CCOC(=O)c1c(C)[nH]c(C(=O)Nc2cc(OCC)c(N3CCOCC3)cc2OCC)c1C do in these assays?
Pf growth 96h: 14.7µM*; Pf growth 48h: 2.94µM*

What do the screens show for `CCOC(=O)N1CCN(c2ncnc3scc(-c4ccccc4)c23)CC1`?
Pf growth 96h: inconclusive; Shiga inhibitor: -8.7; Pf growth 48h: inconclusive; CHX counter: -5.3

How did CCCCc1n[nH]c2c1/C(=N/O)CC(c1ccccc1)C2 (stereo not given) do in these assays?
Pf growth 96h: -10.6%; Shiga inhibitor: 65.8; Pf growth 48h: -10.6%; CHX counter: 27.2*

How did CC(=O)Nc1cccc(Oc2ccc([N+](=O)[O-])cc2Cl)c1 do in these assays?
Pf growth 96h: 8.9%; Shiga inhibitor: 19.8; Pf growth 48h: 6.4%; CHX counter: 14.6

Results for COc1cc2ccccc2cc1C(=O)Nc1cc(C)ccn1 ?
Pf growth 96h: 14.1%; Shiga inhibitor: 104.3*; Pf growth 48h: 69.6%; CHX counter: 42.0*

What do the screens show for `Cc1cc(=O)n2[nH]cc(-c3ccccc3)c2n1`?
Pf growth 96h: 9.28µM*; Shiga inhibitor: -3.3; Pf growth 48h: 0.9%; CHX counter: 1.1

Results for O=C(OCc1ccccn1)c1ccc(COc2ccccc2Cl)o1 ?
Pf growth 96h: inconclusive; Shiga inhibitor: 34.3; Pf growth 48h: 12.9%; CHX counter: 30.0*

What do the screens show for `CNc1ccccc1C(=O)OCC(=O)c1ccccc1`?
Pf growth 96h: 109.3%; Shiga inhibitor: 32.6*; Pf growth 48h: 120.3%; CHX counter: 45.5*

Results for Cc1ccccc1OCCNC(=S)Nc1ccccc1 ?
Pf growth 96h: inconclusive; Shiga inhibitor: 15.4; Pf growth 48h: inconclusive; CHX counter: 10.3

What do the screens show for `C=C(C)Cc1c(C)nc(-c2ccccc2)[nH]c1=O`?
Shiga inhibitor: 38.1*; Pf growth 48h: inconclusive; CHX counter: 18.0*

What do the screens show for `COc1ccc(CN(C)CC(=O)Nc2ccccc2C(F)(F)F)cc1`?
Pf growth 96h: -22.7%; Shiga inhibitor: 6.7; Pf growth 48h: 1.9%; CHX counter: -0.9

What do the screens show for `[O-][n+]1ccccc1SSc1cccc[n+]1[O-]`?
Pf growth 96h: 0.477µM*; Pf growth 48h: 0.849µM*

What do the screens show for `O=C(N=C1N=C2C=CC=CN2Cc2ccccc21)c1ccc(S(=O)(=O)N2CCOCC2)cc1`?
Pf growth 96h: -1.2%; Shiga inhibitor: 154.3*; Pf growth 48h: 41.2%; CHX counter: 32.5*

How did COc1cc2c(cc1OC)/C(=C/C(=O)c1ccc(C)cc1)NCC2 do in these assays?
Pf growth 96h: inconclusive; Shiga inhibitor: 2.6; Pf growth 48h: inconclusive; CHX counter: -1.4
